ERp5 block: inhibitors of human ERp5; Q15084; ERp5 insulin aggregation, absorbance 650 nm, 90 min; inhibition, % at 9.99 µM; 350,000 tested, 0.05% active;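 active = mean replicate inhibition above about 25%, with every replicate also reaching it, limit read from the data, passing the limit was not always enough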
PglD DTNB: PglD (C. jejuni) enzyme inhibition. 360,000 tested, 0.098% active. purified PglD enzyme, DTNB colorimetric CoA detection. AID 602405. inhibition, % at 12.5 µM; in the data active = inhibition above about 16%, passing the limit was not always enough
PDI turbidity: PDI (human) enzyme inhibition; P07237; PDI insulin aggregation turbidity, A650, 90 min; inhibition, % at 10 µM; 350,000 tested, 0.052% active; AID 588391;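 active = mean inhibition across replicates of 30% or more, whatever share of single replicates reach that level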
PGC1a acetyl inh: PGC1a acetylation modulation, inhibitor mode | 350,000 tested, 0.17% active | inhibition, % at 15.6 µM | AID 651687 | U2OS PGC1a acetylation, AlphaScreen anti-acetyl-lysine; with virally co-expressed GCN5 acetyltransferase;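 active = every replicate shows inhibition of at least 40%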;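 note: 0% = neutral control wells and 100% = positive control wells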
ERAP1 HTS inh: ERAP1 (human) enzyme inhibition; Q9NZ08; inhibition, % at 10.7 µM; recombinant ERAP1, Leu-AMC fluorescence, 60 min; 340,000 tested, 0.15% active;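 active = mean replicate inhibition of at least 30%, or all replicates individually reaching that 30% level; inactive = mean below 30% and not every replicate reaching it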;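 note: 0% = neutral control wells and 100% = L-leucinethiol positive control wells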
CaV13 FRET inh: Primary screen for inhibitors of IQ motif and Ca2+-dependent inactivation inhibitor domain binding in CACNA1D, Förster resonance energy transfer in living cells, …; HEK cells, CFP/YFP FRET ICDI-IQ, plate reader, 10 min; percent FRET-ratio fall versus neutral wells; inhibition, % at 12.3 µM; 340,000 tested, 0.098% active;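 active = mean replicate inhibition of at least 30% and at least 1% of replicates passing that level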;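 note: 0% = median of the neutral control wells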
Starred values were filed as active, the others as inactive; . = no result shown; + = active, no number. Hits are enriched below; roughly 0.46% of the tested compounds scored in any of these assays.

SMILES | ERp5 block | PglD DTNB | PDI turbidity | PGC1a acetyl inh | ERAP1 HTS inh | CaV13 FRET inh
O=C1c2ccccc2C(=O)c2c1cccc2-n1nnc2ccccc21 | 2 | 6 | -5 | 2 | 8 | -5
COc1ccccc1CNC(=O)C[C@H]1C[C@@H]2c3cc(NC(=O)C4CCOCC4)ccc3O[C@@H]2[C@@H](CO)O1 | 2 | -1 | . | 2 | -1 | .
CO[C@@H]1CN(C)C(=O)c2ccc(NC(=O)c3ccccc3)cc2OC[C@@H](C)N(CC2CC2)C[C@H]1C | -13 | -2 | . | 3 | 1 | .
CCC(=O)Nc1ccc2c(c1)C(=O)N(C)[C@@H]1CC[C@@H](CC(=O)NCC3CC3)O[C@@H]1CO2 | 48* | -1 | . | 10 | -1 | .
Cc1ccc(S(=O)(=O)N(C)C)cc1NC(=O)CSc1nc2ccccc2[nH]1 | . | . | 0 | . | . | -3
COc1ccccc1C(NC(C)=O)c1cc(Cl)c2cccnc2c1O (stereo not given) | 6 | 3 | 3 | 46* | -2 | -2
N=c1oc2cc(O)ccc2cc1C(=O)Nc1nc2ccccc2s1 | 1 | . | 2 | . | -143 | 81*
Cc1c(/C(O)=C2\C(=O)C(=O)N(CCN(C)C)C2c2cccnc2)cnn1-c1ccccc1 (stereo not given) | . | 1 | -4 | -2 | . | .
COc1ccc2c3c([nH]c2c1)[C@@H](CO)N(C(=O)c1ccc(F)cc1)CC31CCN(C(=O)Nc2cccc(F)c2)CC1 | 63* | . | . | . | 3 | .
O=C(Cc1ccccn1)N1CC(=O)N2[C@H](C1)[C@H](c1ccc(C#CC3CCCC3)cc1)[C@@H]2CO | -1 | . | . | . | 3 | .
CN1C(=O)c2cc(NC(=O)C3CCCCC3)ccc2OC[C@@H]2O[C@@H](CC(=O)NC3CCCC3)CC[C@H]21 | 31* | 3 | . | -2 | -1 | .
C[C@H]1CN([C@@H](C)CO)C(=O)Cc2cc(NC(=O)CCCCCC(=O)Nc3ccccc3N)ccc2O[C@H]1CN(C)C | 0 | 15 | . | 10 | 0 | .
COc1ccc(CN2CCn3ncc(C(=O)Nc4ccccc4)c3C2=O)cc1 | . | . | 0 | 129* | . | .
CC1C(=O)NN=C1c1ccc([N+](=O)[O-])cc1 (stereo not given) | -1 | . | -5 | . | -1 | -5
O=C(O)C1=C[C@@H](c2ccc3c(c2)Cc2ccccc2-3)C[C@@H](OCCCCO)O1 | -4 | -8 | . | . | 2 | .
COc1ccccc1/C=N/NC(=O)C(=O)N1CCN(c2ccccc2OC)CC1 | . | 7 | 13 | . | . | -4
CC(=O)C1=C(O)C(=O)N(c2ccc(F)cc2)C1c1ccc(C)cc1 (stereo not given) | 1 | -3 | 7 | . | 3 | -4
O=C(O)CC(Sc1n[nH]c(=S)s1)C(=O)O (stereo not given) | 3 | 6 | 3 | -1 | 34* | -5
S=C(NCC1CCCO1)N1CCN(c2ccccc2)CC1 (stereo not given) | 2 | . | -4 | . | 4 | -11
Oc1ccc(C=Nc2ccc(N3CCOCC3)cc2)c(O)c1 | . | -26 | -4 | 64* | . | -5
CCCNc1nc2nc3ccccn3c(=O)c2cc1C(=O)NCCN1CCOCC1 | 1 | -3 | -2 | -24 | 58* | 7
C[C@H]1CN([C@@H](C)CO)C(=O)c2cc(-c3ccncc3)cnc2O[C@@H]1CN(C)Cc1cccnc1 | 14 | 1 | . | -11 | -1 | .
C[C@H]1CN([C@@H](C)CO)C(=O)c2cc(C#CCN(C)C)cnc2O[C@H]1CN(C)C(=O)c1ccc(F)cc1 | 10 | 2 | . | 8 | -2 | .
CCC(=O)N1[C@H](CO)[C@H](c2ccc(-c3ccccc3OC)cc2)[C@H]1CNC(C)=O | 0 | . | . | . | -1 | .
CCOc1cc(N2CCOCC2)c(OCC)cc1NC(=O)COC(=O)COc1cc(C)cc(C)c1 | 4 | 3 | -1 | -7 | -1 | -6
SMILES | ERp5 block | PglD DTNB | PDI turbidity | PGC1a acetyl inh | ERAP1 HTS inh | CaV13 FRET inh
O=C(O)c1ccccc1NS(=O)(=O)c1cccc(NS(=O)(=O)c2cc(Br)ccc2Br)c1 | 1 | 0 | 1 | -3 | 33* | -15
O=C(C[C@H]1CC[C@@H]2[C@H](COC[C@@H](O)CN2S(=O)(=O)c2cccc(F)c2)O1)Nc1ccc(-c2ccccc2)cc1 | 0 | 3 | . | -3 | -1 | .
Cc1noc(C)c1S(=O)(=O)Nc1ccc2c(c1)C(=O)N([C@@H](C)CO)C[C@@H](C)[C@@H](CN(C)CC1CCCCC1)OCCCC[C@@H](C)O2 | -1 | 0 | 10 | 85* | 1 | -2
COc1ccc2c3c([nH]c2c1)[C@H](CO)N(C(=O)c1ccc(F)cc1)CC31CCN(C(=O)Nc2cccc(F)c2)CC1 | 66* | . | . | . | 5 | .
Cc1ccc(S(=O)(=O)N(CC2CO2)c2ccccc2[N+](=O)[O-])cc1 (stereo not given) | -13 | . | -3 | 79* | 3 | -3
CCCN1C[C@H](C)[C@H](OC)CN(C)C(=O)c2cc(NC(=O)c3cccc(OC)c3)ccc2OC[C@H]1C | . | . | . | -17 | . | .
COc1ccc(S(=O)(=O)N2CCCC2CNC(=O)C(=O)NC2CCCCCC2)cc1 (stereo not given) | 1 | . | 5 | . | 0 | -6
O=C(NNc1cc(N2CCCC2)nc(N2CCCC2)n1)c1ccc([N+](=O)[O-])cc1 | -4 | . | -3 | . | 1 | 64*
CCCOc1ccc(/C=C/C(=O)O)cc1OC | 2 | 3 | -1 | 62* | 2 | -6
CCS(=O)(=O)N[C@@H]1CC[C@@H](CC(=O)Nc2ccc(-c3ccccc3)cc2)O[C@@H]1CO | -2 | 0 | . | -18 | 0 | .
Cn1cc(/C=C/c2cc[n+](C)cc2)c2cc(F)ccc21 | 14 | 4 | 9 | -1 | 66* | .
Cc1cccn2c(=O)c3cc(C#N)c(=NC(=O)c4cccs4)n(CC(C)C)c3nc12 | . | . | -10 | 1 | -4 | +
O=C1c2ccc(Br)cc2C(=O)N1c1ccc(Cl)cn1 | -3 | -2 | 11 | 8 | 3 | -4
CCCCn1c(N)c(N(CC)C(=O)c2ccco2)c(=O)[nH]c1=O | -2 | -3 | -8 | -4 | 84* | -6
C[C@@H]1CN([C@H](C)CO)C(=O)Cc2cc(NS(=O)(=O)c3ccc(F)cc3)ccc2O[C@@H]1CN(C)S(=O)(=O)c1cn(C)cn1 | 27* | 5 | . | -4 | 2 | .
COCCn1c(C)c(C)c2c(NCCc3ccccc3)ncnc21 | -2 | 7 | 3 | 51* | 1 | -13
O=C(CCl)N=c1sccn1Cc1ccc(Cl)cc1Cl | 7 | . | 6 | 66* | -1 | -5
C[C@@H]1CCCCO[C@@H](CN(C)C(=O)CCC(F)(F)F)[C@H](C)CN([C@@H](C)CO)C(=O)c2cc(NS(=O)(=O)c3ccc(Cl)cc3)ccc2O1 | 64* | -1 | . | -4 | 0 | .
CCOc1ccccc1N1CCN(C(=O)C2=CC=CN3CCS(=O)(=O)N=C23)CC1 | 12 | -8 | -4 | 1 | 56* | -13
COc1ccccc1NC(=O)N[C@@H]1CC[C@H](CCn2cc(-c3cccnc3)nn2)O[C@H]1CO | -3 | 4 | . | -1 | -2 | .
